USP2a block: inhibitors of human ubiquitin-specific protease USP2a; O75604; USP2 core, Ub-CHOP2 coupled fluorogenic reporter, 485/531; Potency, µM (series often up to 38.3 µM), for inactives: top-dose activity change, negative = inhibition, usual class: inhibitors; hit rate 0.01% among 330,000; AID 463254;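 note: potency is the fitted concentration of half-maximal effect; plate controls were DMSO wells for no effect and full inhibition by NEM control for full effect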
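USP2 core (10nM final) preincubated 30min RT with compound in 20mM Tris-HCl pH 8.0, 2mM CaCl2, 2mM beta-mercaptoethanol, 0.05% CHAPS; 25nM Ub-CHOP2 plus 25nM reporter substrate added, fluorescence (Ex485/Em531) read after 60min.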
D1 antag: blocks dopamine activation of the human D1 receptor; HEK293 TREx D1 cells, calcium flux, dopamine EC80; stronger effect = lower value; activity change, negative = inhibition, % at 10 µM; hit rate 3.2% among 360,000; AID 504652; in the data active = activity change below about -30%; note: % is set by controls: 0 for no effect and ±100 for the full control effect
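After overnight tetracycline induction at 30 C, force-coupled D1 HEK293 cells took up a no-wash calcium dye at room temperature. Compounds were added and monitored 180 s, and the response to EC80 dopamine was then recorded.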
D1 potentiator: potentiators of human D1 dopamine receptor; P21728; HEK293 TREx D1 cells, calcium flux, dopamine EC20 potentiation; potentiation, % at 10 µM; hit rate 0.036% among 360,000; AID 504651; in the data active = potentiation above about 30%; note: 0% is about no effect
D1 agonist: activates the human D1 dopamine receptor; P21728; HEK293 T-REx D1 cells, calcium flux, agonist mode; activation, % at 2 µM; hit rate 1% among 360,000; AID 504660; in the data active = activation above about 30%; note: 0% is about no effect
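Inducible HEK293 T-REx D1 cells, force-coupled to calcium signalling, were plated at 4000 cells/well with tetracycline and held overnight at 30 C. After no-wash calcium dye loading, compound-evoked calcium rise over 180 s flagged agonists.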
Eya2 inh: Eya2 (human) phosphatase inhibition. recombinant Eya2, OMFP fluorescence dephosphorylation (OMFP is methylfluorescein phosphate). Potency, µM (titrated, usually from 76.9 µM), for the others: at the highest dose activity, negative = inhibition, most hits filed as inhibitors. hit rate 0.006% among 330,000; note: potency is the fitted concentration of half-maximal effect; % is set by controls: 0 for no effect and ±100 for the full control effect
Target sequence (O00167 whole entry, looked up): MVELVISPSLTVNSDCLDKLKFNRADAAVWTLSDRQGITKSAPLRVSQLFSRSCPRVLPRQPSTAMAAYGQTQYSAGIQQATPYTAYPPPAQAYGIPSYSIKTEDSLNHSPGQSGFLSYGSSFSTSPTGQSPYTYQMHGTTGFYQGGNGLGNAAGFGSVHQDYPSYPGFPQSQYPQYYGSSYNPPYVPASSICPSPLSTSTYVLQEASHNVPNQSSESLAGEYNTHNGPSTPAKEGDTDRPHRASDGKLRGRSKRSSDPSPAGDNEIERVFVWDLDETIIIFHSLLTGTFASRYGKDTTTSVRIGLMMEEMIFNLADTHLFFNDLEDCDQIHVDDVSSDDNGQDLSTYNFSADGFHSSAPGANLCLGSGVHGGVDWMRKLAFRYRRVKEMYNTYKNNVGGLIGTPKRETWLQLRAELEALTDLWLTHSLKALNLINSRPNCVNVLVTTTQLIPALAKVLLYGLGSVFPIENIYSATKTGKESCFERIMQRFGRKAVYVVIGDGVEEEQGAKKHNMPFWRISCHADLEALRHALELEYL
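Eya2 protein (added as 0.2 uM solution) was preincubated with compound for 10 min at ambient temperature in 50 mM HEPES pH 7.5, 50 mM NaCl, 5 uM MgCl2, 0.05% BSA, 1 mM DTT. OMFP (added at 50 uM) then reacted 10 min; fluorescence read at 485/525 nm.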
GALK inhibitor: galactokinase (human) inhibition; Potency, µM (highest dose often 57.5 µM), for inactives: at the top dose activity change, negative = inhibition, actives largely listed as inhibitors; Purified GALK, Kinase-Glo residual ATP luminescence; hit rate 0.007% among 270,000; note: potency is the fitted concentration of half-maximal effect; % is set by controls: 0 for no effect and ±100 for the full control effect
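5 nM enzyme, 35 uM ATP, 100 uM galactose, 20 mM HEPES pH8.0, 5 mM MgCl2; 1 h RT; residual ATP by Kinase-Glo Plus luminescence, qHTS format.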
* marks the source's active call; other numbers are inactive results; u = inconclusive; x = no result given. Most compounds without a hit are left out; they make up all but 3.9% or so of the library. Unless noted, calls come from the whole dose curve; as a rule, active = well fitted inhibition curve with a large enough effect; inconclusive = small, poorly fitted or top-dose-only effect, or effect the other way; inactive = flat fitted curve, though single readings scatter.

SMILES | USP2a block | D1 antag | D1 potentiator | D1 agonist | Eya2 inh | GALK inhibitor
COC(=O)CSc1ccsc1C(=O)O | 0% | 2 | -3 | 3 | -2% | 9%
CC1(C)CCN2CCC(C)(C)c3c(O)ccc1c32 | 19% | 26 | -6 | 207* | 45% | -1%
CCOC(=O)c1scc(-c2ccc(C)cc2)c1S(=O)(=O)Nc1cccc(CC)c1 | x | 3 | -5 | 23 | x | x
CCCCc1ccc(C2C(C#N)=C(N)SC(N)=C2C#N)s1 | 6% | -67* | -9 | 63* | 21% | -4%
COc1ccc(S(=O)(=O)NCC(c2ccc(N(C)C)cc2)N2CCc3ccccc32)cc1F (configuration not stated) | x | 13 | -1 | -1 | x | x
CN1CCN(CCOc2ccc(-c3ccccc3)cc2)CC1 | -6% | -5 | -6 | 19 | 0% | 8%
COc1cccc(C(=O)c2c(N)c(-c3nc(-c4ccccc4)cs3)c3ccccn23)c1 | x | -43* | 2 | 8 | x | x
Cc1nn(C)c(C)c1N1C(=O)c2cccc3c(N)ccc(c23)C1=O | u | -27 | 6 | 356* | u | x
COc1cccc(C(=O)Nc2ccc(-c3cn4cccnc4n3)cc2)c1OC | x | 1 | -3 | 1 | x | x
N/C(Cc1nc(-c2ccc(F)cc2)cs1)=N\O | 3% | -7 | 11 | 0 | -1% | -3%
COc1ccc(NC(=O)C2=CC(c3ccc(OC)cc3)=NS(=O)(=O)N2C)cc1 | 0% | -1 | 1 | 6 | -3% | x
COc1ccc(C(=O)C(CCCCC(CN(C)C)C(=O)c2ccc(OC)cc2)CN(C)C)cc1 (configuration not stated) | 0% | -40* | -10 | 24 | -4% | x
CC(=O)c1c(C)[nH]c(C(=O)Nc2ccccc2Cl)c1C | 6% | -1 | -7 | 1 | -17% | 15%
COc1ccc(-c2noc(CCC(=O)Nc3cccc(C)c3)n2)cc1 | -2% | -45* | -4 | 6 | -11% | -3%
Cc1ccc(NC(=O)NNC(=O)c2cc3ccccc3cc2O)cc1 | -5% | -1 | -2 | 4 | 2% | -1%
N#C/C(=C\c1ccc(OCCN2CCOCC2)cc1)C(=O)Nc1ccccc1 | 0% | -30* | -7 | 7 | 0% | 1%
O=C(COc1ccccc1)N1CCN(c2ccccc2)CC1 | 1% | -35* | -3 | 3 | -4% | 0%
Cc1ccc(C)c(C(=O)N2CCC(c3nc4c(nnn4Cc4ccccc4)c(=O)[nH]3)CC2)c1 | x | -11 | -1 | 11 | x | x
COc1ccc(-c2ncc(CN3CCC(CO)(Cc4cccc(OC)c4)CC3)cn2)cc1 | -2% | -1 | 6 | 39* | -5% | 0%
COc1ccc(OCC(=O)Nc2ccc(S(=O)(=O)N3CCN(C)CC3)cc2)cc1 | 1% | -39* | -6 | 8 | 3% | -2%
Cc1cc(C)cc(OC(=O)CCN2C(=O)C3C4C=CC(C5CC45)C3C2=O)c1 (configuration not stated) | -4% | 4 | 0 | 0 | -7% | 5%
COc1ccc(C(=O)NC(=S)N(C)C2CCCCC2)cc1 | 3% | -46* | -3 | 0 | 9% | 0%
COc1ccc(NC(=O)/C(Cl)=C(/Cl)S(=O)Cc2ccc(Cl)cc2)cn1 (configuration not stated) | -1% | -33* | -7 | 0 | 2% | 9%
Cc1cccc(Cn2c(CNS(=O)(=O)c3ccc4c(c3)CCCC4)nc3cccnc32)c1 | x | 19 | 0 | 4 | x | x
COc1cc(Nc2nc3c(S(=O)(=O)c4cccc(Cl)c4)nnn3c3ccsc23)cc(OC)c1 | x | -1 | -2 | 0 | x | x
COC(=O)c1c(NC(=O)c2nc(SCc3ccc(F)cc3)ncc2Cl)sc2c1CCCC2 | x | 4 | -1 | 0 | x | x
Cc1ccc(-c2cc(C(=O)O)c3ccccc3n2)s1 | 2% | -46* | -6 | 1 | 2% | 2%
CCN(C(=O)CSc1nc2ccccc2n1Cc1ccccc1C#N)c1ccccc1 | x | -3 | -1 | 6 | x | x
COc1cc2[nH]c(=O)c(C(=O)NCCCN3CCOCC3)c(O)c2cc1OC | 5% | -9 | -4 | 1 | -6% | 4%
